The values that follow come from PubChem BioAssay AID623957 (NMMLSC, 2012).

The assay can be described thus: fluorescence change in empty-vector K562 cells, dose response, counter-screen for ABCB6 inhibitor project, cell-based, flow cytometry, cherry pick set 1 (AID 623957).

Calls of active or inactive are those of the source.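 The calls were made as follows: active = compounds whose fitted half-maximal concentration for lowering the signal is under 100 µM; inactive = the rest.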

Regarding `C[N+](C)(C)CC1CCCC(C[N+](C)(C)C)C1=O` (stereo unspecified), the result was inactive.
